In article PMC9838217, “Structure of SALL4 zinc finger domain reveals link between AT-rich DNA binding and Okihiro syndrome” one finds binding signal data, which are given here for 40 sequences.

This experiment deals with T1, SALL4 ZFC4 WT (HT-SELEX) (Mus musculus, UniProt Q8BX22 870-940).
T1 sequence: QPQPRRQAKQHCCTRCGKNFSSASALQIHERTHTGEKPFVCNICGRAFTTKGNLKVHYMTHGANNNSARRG
In words: HT-SELEX; high values mean tight binding. The settings on record: protein: recombinant; vector His6-GST; dsDNA, one strand shown. The procedure, abridged: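 Binding signal is defined as the fold change of each canonical k-mer's read fraction versus the initial random library. Selections used 1 µg of purified recombinant mouse SALL4 zinc finger cluster 4 (residues 870–940) with library DNA (1.5 µg first cycle, 200 ng later) in 100 µl of 10 mM Tris–HCl pH 7.5, 50 mM NaCl, poly(dI-dC) and DTT, for 10 min at room temperature, followed by Ni2+ bead capture, washing and PCR. Up to 6 such cycles were run in triplicate before MiSeq sequencing and 6-mer scanning.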
On to CTTTAA, for which the binding signal came out at 1.84 ± 0.0654 fold-change vs cycle 0. In the case of TATGAA it was 3.56 ± 0.299 fold-change vs cycle 0; in that of GTACAA, 1.14 ± 0.0399 fold-change vs cycle 0; in that of CATTAA, 2.01 ± 0.0894 fold-change vs cycle 0. In the case of CGTTGA it was 0.664 ± 0.053 fold-change vs cycle 0; in that of AGGGTG, 0.486 ± 0.0118 fold-change vs cycle 0. On to AAGCTC, for which the binding signal came to 0.631 ± 0.0495 fold-change vs cycle 0. In the case of CATGAC it was 0.822 ± 0.0546 fold-change vs cycle 0; in that of CGAGAC, 0.365 ± 0.0341 fold-change vs cycle 0; in that of ACGAAC, 0.667 ± 0.0536 fold-change vs cycle 0. As for ATCCAC, the figure is 0.828 ± 0.0223 fold-change vs cycle 0; as for CTCAAG, 0.858 ± 0.0354 fold-change vs cycle 0. In the case of ACCACG, the binding signal stood at 0.351 ± 0.0168 fold-change vs cycle 0. With GGACTA, the binding signal was determined as 0.732 ± 0.0464 fold-change vs cycle 0. For TAAGCA, the binding signal was determined as 1.282 ± 0.00819 fold-change vs cycle 0. Regarding AACACT, the binding signal was 1.28 ± 0.027 fold-change vs cycle 0. In the case of TCCTCA it was 0.899 ± 0.0263 fold-change vs cycle 0; in that of GTGGTA, 0.757 ± 0.0708 fold-change vs cycle 0; in that of CAGAAG, 0.787 ± 0.03 fold-change vs cycle 0. Turning to CGATTA, the binding signal is 1.16 ± 0.0473 fold-change vs cycle 0.

As to CCAAAG, the binding signal was 0.69 ± 0.0265 fold-change vs cycle 0. As for CTGAGA, the figure is 0.788 ± 0.03 fold-change vs cycle 0; as for CCGGAA, 0.325 ± 0.0139 fold-change vs cycle 0. In the case of GACTAC it was 0.777 ± 0.0619 fold-change vs cycle 0; in that of AATCTA, 2.03 ± 0.138 fold-change vs cycle 0. In the case of ACATAT it was 2.28 ± 0.213 fold-change vs cycle 0; in that of GGACAC, 0.362 ± 0.012 fold-change vs cycle 0; in that of AGGGAC, 0.483 ± 0.0313 fold-change vs cycle 0.

As for CTAAGA, the binding signal is 1.36 ± 0.0387 fold-change vs cycle 0. As for ATGACC, the figure is 0.806 ± 0.0726 fold-change vs cycle 0; as for ATCGGA, 0.708 ± 0.0433 fold-change vs cycle 0; as for ACCCAC, 0.443 ± 0.0307 fold-change vs cycle 0. In the case of GGATCC it was 0.489 ± 0.0186 fold-change vs cycle 0. As for ATTGCA, the figure is 1.16 ± 0.0389 fold-change vs cycle 0. Consider CGTGTA, for which the binding signal turned out to be 0.651 ± 0.0387 fold-change vs cycle 0.

For the sequence AGTTCG, the binding signal is 0.647 ± 0.0383 fold-change vs cycle 0.

As to AGACTA, the binding signal was 1.31 ± 0.0607 fold-change vs cycle 0. As for CAACAC, the figure is 0.658 ± 0.0239 fold-change vs cycle 0; as for AGGCTA, 0.619 ± 0.0154 fold-change vs cycle 0; as for TACCAA, 1.27 ± 0.0357 fold-change vs cycle 0.
